Test results: PubChem BioAssay AID1159580 (chemical genetic matrix, 2015)
The whole screen tested about 5,500 compounds, of which about 2,000 (36%) were called active. Roughly 18% stayed inconclusive and do not appear here. Rule as the data show it: active = normalized growth mostly below about 0.91 (no sharp cut-off); inconclusive = no clear call, values can overlap the other calls; inactive = mostly above about 0.92. The list shows a part of the results.

Test: chemical genetic growth profiling, strain panel (AID 1159580);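 also: tested at 20 µM; growth read once vehicle control cultures reached saturation at 30 °C; 1 = growth at the plate median or of vehicle wells; lower values mean less growth of the strain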
Conditions: growth OD

Measured: normalized growth

S=c1[nH]c2ccccc2[nH]1
inactive: S. cerevisiae deletion strains, locus YAL013W, strain DEP1, active compounds read low 0.988 | S. cerevisiae deletion strains, locus YBR229C, strain ROT2, active compounds read low 1.01 | S. cerevisiae deletion strains, locus YDL101C, strain DUN1, active compounds read low 1.02 | S. cerevisiae deletion strains, locus YDR150W, strain NUM1, active compounds read low 0.993 | S. cerevisiae deletion strains, locus YEL061C, strain CIN8, active compounds read low 0.982 | S. cerevisiae deletion strains, locus YGR078C, strain PAC10, active compounds read low 1.02 | S. cerevisiae deletion strains, locus YHR030C, strain SLT2, active compounds read low 1 | S. cerevisiae deletion strains, locus YHR087W, strain rtc3, active compounds read low 1.01 | S. cerevisiae deletion strains, locus YJR043C, strain POL32, active compounds read low 0.988 | S. cerevisiae deletion strains, locus YJR075W, strain HOC1, active compounds read low 1.01 | S. cerevisiae deletion strains, locus YLR039C, strain RIC1, active compounds read low 0.99 | S. cerevisiae deletion strains, locus YLR058C, strain SHM2 (second series), active compounds read low 0.991 | S. cerevisiae deletion strains, locus YLR085C, strain ARP6, active compounds read low 0.976 | S. cerevisiae deletion strains, locus YLR262C, strain YPT6, active compounds read low 0.986 | S. cerevisiae deletion strains, locus YML094W, strain GIM5, active compounds read low 1.06 | S. cerevisiae deletion strains, locus YMR219W, strain ESC1, active compounds read low 0.999 | S. cerevisiae deletion strains, locus YMR263W, strain SAP30, active compounds read low 0.984 | S. cerevisiae deletion strains, locus YMR307W, strain GAS1, active compounds read low 0.87 | S. cerevisiae deletion strains, locus YNL128W, strain TEP1, active compounds read low 1.02 | S. cerevisiae deletion strains, locus YNL153C, strain GIM3, active compounds read low 1.01 | S. cerevisiae deletion strains, locus YNL298W, strain CLA4 (second series), active compounds read low 0.997 | S. cerevisiae deletion strains, locus YNL322C, strain KRE1, active compounds read low 1 | S. cerevisiae deletion strains, locus YNR030W, strain Alg12, active compounds read low 1.01 | S. cerevisiae deletion strains, locus YPL055C, strain LGE1, active compounds read low 0.961 | S. cerevisiae deletion strains, locus YPL241C, strain CIN2, active compounds read low 1.03 | S. cerevisiae deletion strains, locus YPR135W, strain CTF4, active compounds read low 1.01 | S. cerevisiae strains, strain wild type, active compounds read low 0.995
